This is a sample that favours compounds with a hit; in the whole collection about 21% have one here.
Pf growth 48h: inhibits P. falciparum growth in the first generation, 48 h | Potency, µM (series often up to 28.7 µM), without a hit: at the top dose activity change, negative = inhibition, actives largely listed as inhibitors | 310,000 tested, 5.9% active | P. falciparum luciferase growth in erythrocytes, 48 h; active = well fitted inhibition curve with a large enough effect; inconclusive = small, poorly fitted or top-dose-only effect, or another doubt; inactive = no such curve, though single readings can be large or run the other way; note: potency is the fitted concentration of half-maximal effect; % is set by controls: 0 for no effect and ±100 for the full control effect
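Growth was read as firefly luciferase luminescence after a 48 h, 37 C, 5% CO2 exposure of compounds to reporter-bearing P. falciparum cultures (0.1% parasitemia, 2% hematocrit final) in Albumax-supplemented RPMI 1640.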
CHX counter-1: affects cycloheximide protein synthesis inhibition readout, counter-screen | AID 2314 | max response, % | 300,000 tested, 12% active | cell reporter, cycloheximide protein synthesis inhibition counterscreen; in the data active = max response mostly above about 13%, no sharp cut-off; inactive = mostly below about 14%; note: read at 38.3 µM for the half of the compounds with a filed dose; 0% is about no effect
SARS PLP yeast: SARS-CoV PLP inhibition in yeast; S. cerevisiae expressing SARS-CoV PLpro, growth rescue; Potency, µM (highest dose often 32.9 µM), for inactives: top-dose activity, positive = growth rescue, hits mostly activators; 330,000 tested, 0.19% active; note: potency is the fitted concentration of half-maximal effect; 0% is about no effect; nearly all actives have a fitted effect of over 55% in size
NS1 inh: blocks influenza NS1 protein function | 270,000 tested, 0.4% active | AID 2326 | Potency, µM (doses to about 46.1 µM), for inactives: at the top dose activity, positive = more growth; note: potency is the fitted concentration of half-maximal effect; actives are rising curves; nearly all actives have a fitted effect of over 50% in size
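S. cerevisiae expressing influenza A NS1, grown in glucose, washed, then diluted 1:100 into pH 6.0 -URA galactose medium with 23 nl compound. Growth recovery read as OD600; NS1-free strain serves as control.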
Shiga inhibitor: Shiga toxin inhibition. 290,000 tested, 9.2% active. AID 2315. inhibition, % at 38.7 µM. Vero cells, Shiga toxin protein synthesis inhibition reporter; in the data active = inhibition mostly above about 28%, no sharp cut-off; inactive = mostly below about 43%; note: 0% is about no effect
Pf growth 96h: P. falciparum growth inhibition at 96 hour, primary screen for plastid delayed-death inhibitors | P. falciparum luciferase reporter growth, 96 h | 320,000 tested, 6.9% active | Potency, µM (highest dose often 28.7 µM), without a hit: at the top dose activity change, negative = inhibition, hits mostly inhibitors; active = well fitted inhibition curve with a large enough effect; inconclusive = small, poorly fitted or top-dose-only effect, or another doubt; inactive = no such curve, though single readings can be large or run the other way; note: potency is the fitted concentration of half-maximal effect; % is set by controls: 0 for no effect and ±100 for the full control effect
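Readout is luminescence from an integrated firefly luciferase in P. falciparum. Red cells, 2% hematocrit and 0.05% parasitemia final, were cultured with compound through two parasite generations (96 hours) at 37 C, 5% CO2.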
CHX counter-2: affects protein synthesis reporter in cycloheximide counter-screen. shares compounds with Shiga inhibitor. Cycloheximide counterscreen, protein synthesis reporter, Shiga toxin assay. Potency, µM (titrated, usually from 38.3 µM), for the others: at the highest dose activity (activation), usual class: activators. 510 tested, 3% active. AID 2318; note: potency is the fitted concentration of half-maximal effect; 0% is about no effect
* hit, by the source's call; ? = inconclusive; . = no result given; + = active, no number; [ ] = remark or other dose. Unless noted, calls come from the whole dose curve.

SMILES	Pf growth 48h	CHX counter-1	SARS PLP yeast	NS1 inh	Shiga inhibitor	Pf growth 96h	CHX counter-2
CC1CCCN(C(=O)c2nn(C)c3c2CS(=O)(=O)c2ccccc2-3)C1 (stereo not drawn)	17%	7	0%	-4%	-7	1%	.
COc1ccc(S(=O)(=O)Nc2c(C)nn(C)c2C)cc1Br	.	.	2%	.	.	.	.
Cc1cccc(CC(=O)N2CCC(n3nccc3NC(=O)C3CC3)CC2)c1	0%	10	-4%	2%	14	-37%	.
CCN(C1CCCCC1)S(=O)(=O)c1ccc(S(=O)(=O)NCc2ccncc2)cc1	?	1	8%	-10%	39*	?	-4%
CC(Oc1ccc(F)cc1Br)c1nc2ccccc2c(=O)[nH]1 (stereo not drawn)	9.3µM*	-2	-7%	-32%	71*	?	?
CN(C)S(=O)(=O)Oc1ccsc1C(=O)Nc1ccc(Cl)c(Cl)c1	?	10	-4%	-13%	66*	?	3%
Cc1ccc(NC2=NCC(=O)N2C2CCCC2)cc1	15%	7	1%	3%	58*	5.9µM*	-2%
CCCC(c1nnnn1Cc1ccc(OC)cc1)N1CCC(C(N)=O)CC1 (stereo not drawn)	-23%	-3	11%	?	-7	5%	.
O=C1ON=C(c2ccccc2)/C1=C/c1ccc(OS(=O)(=O)c2ccccc2)cc1	15%	8	0%	5%	29*	32%	0%
CCOc1ccccc1NC(=O)CN1CCN(Cc2ccccc2)CC1	.	-2	1%	-1%	-4	-7%	.
CN1C(=O)/C(=C/C=C2\SCCN2C)N(C)C1=S	210%	49*	1%	.	121*	?	.
COC(=O)c1ccc(-c2ncc(-c3cccc4ccccc34)o2)cc1	62%	2	1%	2%	34*	74%	10µM*
O=C(CC(CC(=O)c1ccccc1)c1ccccc1)c1ccccc1	-8%	10	-1%	-7%	7	1%	.
CCC(C)C1C(C#N)=C(N)OC2=C1C(=O)CC(C)(C)C2 (stereo not drawn)	?	-2	-5%	-84%	14*	?	-2%
O=C(NCc1nc2ccccc2[nH]1)C1=C[C@@H](c2ccc(Br)cc2)C[C@@H](OCCCCO)O1	?	-3	-2%	1%	-6	?	.
Cc1ccc(SCC(=O)NCc2ccncc2)cc1	-1%	-2	-1%	11%	-8	86%	.
NC(=O)CSc1nnnn1-c1ccccc1Cl	-2%	1	1%	4%	19	?	.
Cc1ccc(/C(O)=C2\C(=O)C(=O)N(c3cc(C)on3)C2c2cccc(Br)c2)cc1 (stereo not drawn)	2%	2	4%	?	39*	143%	-3%
CSc1ncccc1C(=O)OCC(=O)N1CC(=O)Nc2ccccc21	-9%	.	-4%	.	.	10%	.
O=C(NCC1CCCO1)c1cc(S(=O)(=O)Nc2ccc(Br)cc2)ccc1Cl (stereo not drawn)	-31%[1.15 µM]	-7	0%	-7%	-2	33%	.
Cc1ccc(CSC(Nc2ccc(F)cc2)=C(C#N)C#N)cc1	?	1	-2%	-6%	21*	?	0%
Cc1nn(C(C)C(=O)NC2CCC(C)CC2)c(=O)c2nn(-c3ccccc3)c(C)c12 (stereo not drawn)	-2%	-2	-2%	-3%	31*	16%	?
COc1ccccc1C(=O)Nc1ccc(N2CCN(C(C)=O)CC2)cc1	-3%	2	0%	0%	53*	8%	-2%
CC(Sc1ncnc2sccc12)C(=O)Nc1ccc(C(N)=O)cc1 (stereo not drawn)	-12%	1	-1%	.	-5	-17%	.
COc1ccc(-c2nc(NC(=O)CSc3nnc4ccccn34)ns2)cc1	-7%	2	2%	15%	44*	?	?
SMILES	Pf growth 48h	CHX counter-1	SARS PLP yeast	NS1 inh	Shiga inhibitor	Pf growth 96h	CHX counter-2
COc1ccc(C2c3ccc(O)cc3Oc3ncn4nc(-c5ccccn5)nc4c32)cc1 (stereo not drawn)	?	4	1%	?	15	?	.
C=CCNC(=O)c1ccc(-c2nc(-c3ccc(Cl)cc3Cl)cs2)cc1	-21%	4	-6%	13%	10	9%	.
O=C(Nc1ncc2c(n1)-c1ccccc1CC2)c1cccc(Cl)c1	9%	2	-22%	-47%	33*	28%	?
O=C(N/N=C/c1ccc(-c2ccc(Cl)c(C(=O)O)c2)o1)c1cc2c(ccc3ccccc32)o1	10%	8	1%	2%	13	-1%	.
Cc1ccc2c(c1)N(CC(=O)N1CCCC1)C(=O)CO2	27%	3	1%	16%	35*	24%	-1%
COc1ccc(NC(=O)c2cc(C)no2)cc1Cl	4.1µM*	12	-1%	-3%	20	3.7µM*	.
Cc1cccc(NC(=O)CCN2CCC(C)CC2)c1	1%	-3	2%	2%	.	7%	.
Cc1cc(C(=O)CS(=O)(=O)c2ccc(F)cc2)cc(C)c1O	66%	10	1%	0%	34*	59%	?
CCn1c2ccccc2c2cc(NC(=O)c3cccc([N+](=O)[O-])c3)ccc21	?	9	4%	4%	61*	41%	-3%
N#Cc1ccc(CN2CCN(CC(=O)NCCc3ccc(Cl)cc3Cl)CC2)cc1	0%	-6	-2%	-57%	-9	-8%	.
O=C(O)C(Cc1ccc(O)cc1)N1C(=O)c2ccccc2C1=O (stereo not drawn)	.	-4	-1%	5%	-6	10%	.
O=C(CNC(=O)c1ccc(Br)o1)NCC1CCCCC1	-16%	.	1%	.	.	6%	.
COC(=O)c1ccc(C)c(NC(=O)CCSc2ccc(Cl)cc2)c1	-1%	10	10%	?	100*	-9%	-3%
O=C(O)/C=C/c1ccccc1[N+](=O)[O-]	?	-1	1%	4%	-4	-1%	.
CC(C)[C@H](NC(=O)c1nn(Cc2ccccc2)c(=O)c2ccccc12)C(=O)O	-23%	-1	1%	11%	17	-13%	.
Cc1ccc(C(=O)Nc2ccc(C(=O)N/N=C/c3c[nH]c4ccccc34)cc2)cc1	-29%	12	-17%	-17%	-6	-25%	.
Cc1ccc(C(=O)CSc2nnnn2C(C)C)c(C)c1	-8%	1	-6%	-8%	33*	52%	0.32µM*
CCOC(=O)C1=C(O)/C(=C\c2ccc(CNC(=O)C(=O)Nc3ccccc3)o2)N=C1C	-2%	4	-3%	26%	42*	.	1%
CCOC(=O)N1CCN(C(=O)Nc2ccc3nc(C)c(C)nc3c2)CC1	?	6	1%	12%	136*	11%	-2%
CCNC(=O)NC(=O)COC(=O)CCCSc1nc2ccccc2s1	1%	-1	5%	-21%	-3	-8%	.

Source: PubChem (National Center for Advancing Translational Sciences (NCATS))
